Screens (PubChem BioAssay)
tim10-1 inh: inhibits growth of tim10-1 mutant yeast; S. cerevisiae tim10-1 ts strain growth, BacTiter-Glo, 24 h; inhibition, % at 20 µM; 330,000 tested, 2.2% active; AID 463190;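 active = inhibition of at least 40%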;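 also: mutant grown at 25 °C; 0% = DMSO wells with yeast and 100% = wells holding no yeast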
PfHsp90 yeast 2: inhibits growth of yeast expressing Plasmodium falciparum Hsp90; inhibition, % at 9.4 µM; S. cerevisiae expressing PfHsp90, BacTiter-Glo ATP, 48 h; yeast lacking PDR1 and PDR3 efflux regulators; 310,000 tested, 0.32% active; AID 504621;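 active = every replicate shows inhibition above about 80%, whatever the replicate mean, limit read from the data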;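 also: 0% = DMSO neutral controls and 100% = 20 µM radicicol positive controls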
TIM10 inh: TIM10 yeast growth inhibition; S. cerevisiae TIM10 strain growth, BacTiter-Glo luminescence, 24 h; inhibition, % at 10 µM; 330,000 tested, 1.4% active;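 active = inhibition of 40% or more at the single tested concentration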;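 also: wild-type TIM10 isogenic control strain grown at permissive 25 °C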
SUMO Mot1 rescue: inhibitors of SUMOylation pathway: yeast Mot1-301 growth rescue | S. cerevisiae Mot1-301 growth rescue, ATP luminescence, 38.5C; percent above DMSO median, 100 means doubled | growth rescue, % at 18.8 µM | 320,000 tested, 1% active | AID 2716;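 active = every valid replicate shows activation above 250% relative to neutral control wells; inactive = the rest, any valid replicate at or below 250%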;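 also: OY570 slx delta 5 strain wells were the positive control but not used for scaling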
tim23-1 inh: inhibits growth of tim23-1 mutant yeast; inhibition, % at 20 µM; 330,000 tested, 1.3% active; S. cerevisiae tim23-1 growth, BacTiter-Glo luminescence, 24 h;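 active = growth inhibition of the mutant yeast at or above 50%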;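 also: temperature-sensitive mutant grown at 25 °C; plate controls were DMSO-treated mutant yeast for no effect and medium wells lacking yeast for full effect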
tim10-1 confirm: tim10-1 yeast growth inhibition, confirmed; shares compounds with tim10-1 inh; S. cerevisiae tim10-1 ts strain growth, BacTiter-Glo, 24 h; inhibition, % at 20 µM; 7,400 tested, 56% active; AID 463213;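 active = inhibition of yeast growth at or above a set limit in either of two repeat tests at 20 µM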;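 also: tim10-1 mutant grown at permissive 25 °C to find synthetic lethal compounds; 0% = DMSO yeast wells and 100% = medium wells without yeast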
* = called active by the depositor; . = not tested or not shown; ! = repeats disagree. An excerpt weighted towards active compounds, which were near 4.4% of everything screened.

SMILES	tim10-1 inh	PfHsp90 yeast 2	TIM10 inh	SUMO Mot1 rescue	tim23-1 inh	tim10-1 confirm
CCOC(=O)C(Sc1cc(-c2ccccc2)nc2ncnn12)C(C)=O (centres undefined)	41*	-6	11	-12	15	30*
CCc1cc2ccc(C)cc2nc1SCC(=O)N1CCN(C(=O)c2ccco2)CC1	42*	-11	5	-16	38	13
C=CCN1C(=O)c2ccc(C(=O)N(CC(C)C)c3c(N)n(CCCC)c(=O)[nH]c3=O)cc2C1=O	0	.	2	-11	-7	.
COc1ccc(OC)c(-c2cc(C3CCN(c4cc(Cl)nc(N)n4)CC3)[nH]n2)c1	25	-28	30	-31	26	.
CCOC(=O)c1cnc(-n2nc(C)cc2C)nc1NNc1ncc(-c2ccccc2)cn1	54*	.	11	-2	36	16
CCOC(=O)C1=C(N)OC2=C(C(=O)CC(C)(C)C2)C1c1cc(CSc2nnnn2C)cs1 (centres undefined)	11	12	-2	123	14	.
CC1=NN(C(N)=S)C(=O)C1N=Nc1c(C)cc(C)cc1C (centres undefined)	45*	-32	37	-17	7	26
CCOc1ccccc1C(=O)Nc1ccc2nc3n(c(=O)c2c1)CCCCC3	55*	-4	10	0	39	4
CCCCN1/C(=C/c2ccc3ccccc3[n+]2CC)Sc2ccccc21	60*	-8	-45	.	39	57*
N/C(Cc1cccc2ccccc12)=N\OC(=O)COc1ccccc1	38	-5	33	1	41	.
CCCCC(=O)NC(=S)Nc1ccc(NC(=O)C(C)C)c(OC)c1	43*	8	17	.	31	21
CCOc1ccc(S(=O)(=O)N2CCN(C(=O)CCC(=O)N3CCOCC3)CC2)cc1	-13	-6	0	1	-3	.
CCOC(=O)/C(=C\c1ccc([N+](=O)[O-])o1)NC(=O)c1ccccc1	47*	-27	34	20	44	42*
CC(=O)C1=C(C)Nc2ncnn2C1c1ccc(O)cc1 (centres undefined)	22	-17	3	-17	12	.
COc1ccc(-c2oc3ccc(N4CCOCC4)cc3c2C#CC2(O)CCCCC2)cc1	41*	-4	23	-8	36	12
O=C(/C=C/c1ccco1)N(c1ccccn1)c1ccccn1	2	-10	7	.	1	.
Cc1cc2oc(=O)cc(CN(C)Cc3ccccc3Cl)c2cc1C	-2	-16	-20	2	-4	.
Fc1ccccc1CNc1cc(Cl)cc(Cl)c1	59*	-8	20	8	26	65*
CC1CCN(S(=O)(=O)c2ccc(NC(=O)Cc3cccs3)cc2)CC1	54*	.	36	75	28	36*
O=C(Nc1ncnc2sc3c(c12)CCCCC3)c1ccc(F)cc1	45*	.	26	-14	23	32*
COc1ccc(S(=O)(=O)Nc2ccc(C)cn2)cc1	-10	-13	-6	-7	-8	.
O=C(CCN1N=C(c2ccccc2)CCC1=O)NCC1CCCO1 (centres undefined)	-6	11	5	0	-10	.
Cc1c(C(=O)NCc2ccc(F)cc2)oc2ccc(S(=O)(=O)N3CCOCC3)cc12	18	1	6	6	27	.
CCc1nn(-c2ccccc2)c(=S)c2ccccc12	46*	-29	26	-11	47	52*
Cc1ccc(Cn2c(=S)[nH]c3ccc(N4CCOCC4)cc3c2=O)o1	46*	.	15	-10	14	22
SMILES	tim10-1 inh	PfHsp90 yeast 2	TIM10 inh	SUMO Mot1 rescue	tim23-1 inh	tim10-1 confirm
CSc1ccccc1OCc1cc(C(=O)NCCCn2nc(C)cc2C)no1	31	-30	15	8	31	.
Cc1ccnc(NC(=O)C2CCCN(c3ncnc4c3nc3n4CCCCC3)C2)c1 (centres undefined)	45*	-8	22	-10	33	17
Cc1cccc(Nc2ccc([N+](=O)[O-])cn2)c1	4	-17	8	6	26	.
Clc1ccc(Cc2nnc(-c3ccccc3Br)o2)cc1	13	-5	-9	21	4	.
Cc1nc(Nc2cccc(Cl)c2)c2oc3ccccc3c2n1	32	-9	33	-7	43	.
COc1cc(C2C=C(Nc3ccccc3)C(=O)N2c2ccccc2)ccc1O (centres undefined)	42*	14	19	-5	21	11
CCOC(=O)c1cc(CC)sc1NC(=O)c1ccc2c(c1)OCCO2	41*	5	32	-13	16	9
O=C(c1cccc(S(=O)(=O)Nc2ccccc2Cl)c1)N1CCCCCC1	8	7	7	-7	9	.
C/C(=N\NC(=O)c1ccccc1F)c1cccc(NC(=O)c2ccc(C)cc2)c1	-5	-23	-1	-8	7	.
Cc1ccc(C23CC4CC(CC(C(=O)NC(C)C(=O)O)(C4)C2)C3)cc1 (centres undefined)	31	30	6	-9	28	.
O=C(Nc1nc2ccc(Br)cc2s1)c1ccco1	25	-24	13	-2	33	.
C(=N\n1cnnc1)/c1cn(Cc2ccccc2)c2ccccc12	49*	-15	25	14	27	-21
CCOC(=O)C1=NN(c2ccccc2)C(=O)/C1=C\c1ccc(N(C)C)cc1	40*	14	13	-19	24	20
O=C(NC1CCCCCC1)c1ccc[nH]c1=S	44*	1	16	.	7	30
COc1ccccc1C(C(=O)NC1CCCC1)N(C(=O)c1csnn1)C1CC1 (centres undefined)	4	2	-5	-19	15	.
CC1CCN(C(=S)c2cn(Cc3cccc(F)c3)c3ccccc23)CC1	41*	-18	34	75	11	20
O=C(NC1CCC(=O)N(CCSc2ccccc2)CC1)OCc1ccccc1 (centres undefined)	48*	-20	18	-7	32	20
O=C(Nc1cccnc1)OC1CCCCC1	43*	.	10	-24	26	26
NNC(=O)c1csc(Cc2c(Cl)sc3ccc(Cl)cc23)n1	32	-19	18	260	48	.
C=C1C(=O)OC2C=C(CO)C3OC3C3OC3(C)CC(OC(=O)/C(=C/C)COC(C)=O)C12 (centres undefined)	.	-8	.	.	.	.
O=C1CC(N2CCN(c3cccc(C(F)(F)F)c3)CC2)C(=O)N1c1ccccc1 (centres undefined)	41*	.	3	-11	13	25
O=C1C2C3C=CC(CO)(O3)C2C(=O)N1c1ccc(-c2ccccc2)cc1 (centres undefined)	95*	.	38	324*	43	97*
Nc1cc(Nc2ccc(Br)cc2)nc(N)n1	-3	-21	-6	96	11	.
COc1cccc(-c2cc(C(=O)Nc3cc(OC)c(OC)c(OC)c3)no2)c1	51*	-10	25	29	45	42*
CS(=O)(=O)c1ccc(C(=O)CN2C(=O)NC3(CCCc4ccccc43)C2=O)cc1 (centres undefined)	2	21	2	-2	8	.
Cc1ccc(C(=O)NCC(=O)NCc2ccc(Cl)cc2)s1	-41	.	-19	19	9	.
